Source: PubChem BioAssay (National Center for Advancing Translational Sciences (NCATS))
DT40 TDP1 no CPT – qHTS for Inhibitors of human tyrosyl-DNA phosphodiesterase 1 (TDP1): qHTS in cells in absence of CPT; Potency, µM (highest dose often 46.2 µM), hits mostly inhibitors; DT40 Tdp1-/- hTDP1 cells, no CPT, ATP luminescence, 48 h; AID 686978, 2013; 420,000 tested, 15% active; also: nearly all actives have a fitted effect of over 55% in size
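Compound effects on proliferation are scored in DT40 Tdp1-/-;hTDP1 cells in the absence of CPT. ATP levels (CellTiter-Glo luminescence) are recorded after a ≥48 hr, 37 °C incubation.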
HT1080NT lethal – kills 2HG-producing HT-1080-NT fibrosarcoma cells; HT-1080-NT fibrosarcoma viability, CellTiter-Glo ATP luminescence, 48 h; Potency, µM (top dose mostly 46.1 µM), most hits filed as cytotoxic; 360,000 tested, 1.6% active;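 also: NT is the 2HG producing partner of a matched IDH1 knockdown line; nearly all actives have a fitted effect of over 55% in size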
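Viability of the 2HG-overproducing fibrosarcoma line after 48 hours of compound exposure at 37 degrees C was determined by luminescence with CellTiter-Glo, and concentration-effect curves were then fitted and categorized.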
HT1080 IDH1KD tx – HT-1080 IDH1 knockdown cell toxicity (counter line); 360,000 tested, 2% active; Potency, µM (titrated, usually from 46.1 µM), hits mostly cytotoxic; HT-1080 IDH1 knockdown viability, ATP luminescence, 48 h
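IDH1KD HT-1080 cells, 750/well, RPMI + 5% FBS; compound pinned after 2 h settling; 48 h, 37 °C; CellTiter-Glo luminescence; % activity normalised to DMSO and no-cell wells; curves fitted, classed by r2 and efficacy.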
HepG2 viability – kills HepG2 cells in TGF-b inhibitor counter-screen; 410,000 tested, 0.76% active; Potency, µM (top dose mostly 46.1 µM), hits mostly cytotoxic; HepG2 CAGA-GFP viability, ATP luminescence, 18 h
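HepG2 CAGA-GFP cells (1000/well, DMEM with 1% FBS) received compound, then TGF-beta at 500 pg/mL final, and were incubated 18 hours at 37 degrees C. Viability was read by CellTiter-Glo luminescence. Media-only wells were set as complete cell-killing and DMSO as no toxicity.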
TGFb SMAD3 inh – blocks TGF-b signaling; HepG2 CAGA-GFP TGF-b/SMAD3 reporter, GFP fluorescence, 18 h; TGF-beta stimulated, 500 pg/mL final; Potency, µM (top dose mostly 46.1 µM), usual class: inhibitors; 410,000 tested, 1.2% active; AID 588855; also: nearly all actives have a fitted effect of over 65% in size
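HEPG2 CAGA-GFP reporter cells (1000/well, DMEM with 1% FBS) received compounds, then recombinant TGF-beta at 500 pg/mL final for 18 hours at 37 degrees C. Per-cell GFP summed per well was normalised to unstimulated and stimulated DMSO controls before curve fitting.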
TDP1 cell CPT – growth inhibition of DT40 Tdp1-/-;hTDP1 cells with camptothecin (screen for TDP1 inhibitors); Potency, µM (series often up to 46.2 µM), most hits filed as inhibitors; chicken DT40 Tdp1-/-;hTDP1 cells + 20 nM CPT, ATP luminescence, 48 h; 420,000 tested, 12% active; also: nearly all actives have a fitted effect of over 55% in size
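Chicken DT40 Tdp1-/- cells complemented with human TDP1, 400 cells/well, exposed to compounds plus 20 nM camptothecin for at least 48 h at 37 C; viability read as ATP content by CellTiter-Glo luminescence.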
Numbers stand for hits; . = inactive; ? = inconclusive; / = not tested or not shown; [ ] = another dose, or the depositor's remark. In the library only some 17% were active in any assay of this set; here they are far more common. Calls follow the shape of the dose curve; as a rule, active = well fitted curve in the direction sought with a large enough effect; inconclusive = small, poorly fitted or top-dose-only effect, or another doubt; inactive = no such curve, though single readings can be large; an effect the other way counts as inactive or inconclusive.

SMILES | DT40 TDP1 no CPT | HT1080NT lethal | HT1080 IDH1KD tx | HepG2 viability | TGFb SMAD3 inh | TDP1 cell CPT
COc1cccc2c1OC[C@@H](CO)[C@H]2N(C)C(=O)Nc1ccc(Cl)cc1Cl | 10µM | . | . | . | ? | 13µM
COc1ccc(CCC(=O)NNC(=O)c2ccc(OC)cc2)cc1 | . | . | . | . | . | .
CN(C)CCN(Cc1ccccc1)C(c1cc2ccccc2o1)c1nnnn1C(C)(C)C (stereo not drawn) | ? | ? | ? | / | / | 16µM
O=C(c1ccc2nsnc2c1)N1CCN(c2ccc([N+](=O)[O-])cc2)CC1 | 21µM | ? | . | . | ? | 21µM
CCN(C(=O)CSc1nc2ccccc2n1CC(=O)Nc1ccccc1C)c1ccccc1 | 21µM | / | / | . | . | ?
CCOc1ccc(-c2noc(-c3csc([C@@H]4O[C@H](CO)[C@H](O)[C@H](O)[C@H]4O)n3)n2)cc1 | . | . | . | . | . | .
NS(=O)(=O)c1ccc(CCNC(=O)/C=C/c2ccc([N+](=O)[O-])cc2)cc1 | 14.6µM | . | . | . | . | ?
CCN(Cc1ccccc1)C(=O)c1ccc(NC(=O)c2ccc(OC)cc2)cc1 | ? | . | . | . | . | ?
O=C(CSc1nc2ccccc2n1Cc1ccccc1)NCc1ccccc1 | 23µM | / | / | . | ? | .
CCOc1ccc(CNC(=O)C2CCCN(c3nn4cc(-c5ccc(OC)cc5)nc4s3)C2)cc1 (stereo not drawn) | 18µM | / | / | . | . | 16µM
O=S(=O)(Nc1ccc(-c2ccc(N3CCCC3)nn2)cc1)c1ccc(C(F)(F)F)cc1 | ? | / | / | . | ? | ?
C=CCNc1ncnc2c1ncn2[C@H]1CN(CCc2ccccc2)C[C@@H](CO)O1 | . | . | . | . | . | ?
Cc1ccc2nc(-c3ccncc3)c(Nc3ccccc3C)n2c1 | ? | / | / | . | . | ?
COCCn1c(C)cc(O)c(C(c2ccccc2Cl)N2CCCCC2)c1=O (stereo not drawn) | . | / | / | . | . | .
COc1cc2c(cc1OC)C(c1ccccc1OC(C)C)CC(=O)N2 (stereo not drawn) | 15µM | . | . | . | . | ?
Cc1cccc2cc(CN(C(=O)c3ccc(N4CCCCC4)cc3)C3CC3)c(N3CCC(O)CC3)nc12 | . | / | / | / | / | .[9.04 µM]
O=S(=O)(c1cccc(Cl)c1)c1nnn2c1nc(NC1CCCC1)c1sccc12 | ? | / | / | . | . | ?
O=C(CN1C(=O)C2(SCC(=O)N2c2ccc(F)cc2)c2ccccc21)NCCc1ccccc1 (stereo not drawn) | ? | / | / | . | . | ?
CCCn1c(=O)n(C)c(=O)c2c(SCC(=O)Nc3cc(C)on3)nc(C(C)(C)C)nc21 | ? | . | . | . | 17.8µM | ?
O=C(CSc1ncc(-c2ccccc2)[nH]1)Nc1cccc(Br)c1 | ? | / | / | . | ? | 23.1µM
COc1ccc(-c2oc3ncn4nc(-c5ccccc5Cl)nc4c3c2-c2ccc(OC)cc2)cc1 | . | / | / | . | . | .
COc1ccc(O)c(/C=N/NC(=S)NCCc2ccccc2)c1 | ? | 15µM | ? | . | ? | ?
C[C@@H]1CCCCO[C@H](CN(C)S(=O)(=O)c2ccc(F)cc2)[C@@H](C)CN([C@H](C)CO)C(=O)c2cc(NC(=O)Nc3ccc(C(F)(F)F)cc3)ccc2O1 | 8.2µM | . | . | . | . | 9.2µM
CC1(C)Cc2ccccc2-c2nc3ccccc3c(=O)n21 | 11.6µM | . | . | . | . | ?
O=C(Cc1ccc(-c2ccccc2)cc1)NCCS(=O)(=O)N1CCN(c2ccccc2F)CC1 | 14.6µM | / | / | . | . | 10.3µM
COc1cnc(-c2ccccn2)nc1Sc1c(Cl)cccc1Cl | 0.92µM | 16µM | 7.9µM | . | . | 0.65µM
CC1(C(=O)O)CCN1C(=O)c1cccnc1Oc1ccccc1 (stereo not drawn) | . | . | . | . | . | .
CC1CN(C(=S)Nc2ccccc2C(F)(F)F)CC(C)O1 (stereo not drawn) | . | . | . | . | . | .
CCc1nc(N)nc(N)c1-c1ccc(NCCN)c([N+](=O)[O-])c1 | 2.6µM | / | / | / | ? | 8.2µM
